Reference: ChEMBL document CHEMBL3988442, “University of Dundee, Small-Polar-MMV Screening Library” (2021)
For some of these results: Entries with a potency or affinity are not part of this list.

Experiments:
Parameters in all cases: scale not given: direction of the effect not stated beside the values
[1] = target: Protein translocase subunit SecA (Escherichia coli (strain K12)) (UniProt P10408); assay: Assay to Identify E. coli SecA ATPase Inhibitors; assay type: functional; settings: 30 µM
[2] = target: T1, Ubiquitin-activating enzyme e1, putative (Leishmania donovani (strain BPK282A1)) (UniProt E9BSI1); assay: Leishmania donovani Ubiquitin Activating Enzyme (LdE1); assay type: functional; settings: 30 µM
T1 sequence (whole entry): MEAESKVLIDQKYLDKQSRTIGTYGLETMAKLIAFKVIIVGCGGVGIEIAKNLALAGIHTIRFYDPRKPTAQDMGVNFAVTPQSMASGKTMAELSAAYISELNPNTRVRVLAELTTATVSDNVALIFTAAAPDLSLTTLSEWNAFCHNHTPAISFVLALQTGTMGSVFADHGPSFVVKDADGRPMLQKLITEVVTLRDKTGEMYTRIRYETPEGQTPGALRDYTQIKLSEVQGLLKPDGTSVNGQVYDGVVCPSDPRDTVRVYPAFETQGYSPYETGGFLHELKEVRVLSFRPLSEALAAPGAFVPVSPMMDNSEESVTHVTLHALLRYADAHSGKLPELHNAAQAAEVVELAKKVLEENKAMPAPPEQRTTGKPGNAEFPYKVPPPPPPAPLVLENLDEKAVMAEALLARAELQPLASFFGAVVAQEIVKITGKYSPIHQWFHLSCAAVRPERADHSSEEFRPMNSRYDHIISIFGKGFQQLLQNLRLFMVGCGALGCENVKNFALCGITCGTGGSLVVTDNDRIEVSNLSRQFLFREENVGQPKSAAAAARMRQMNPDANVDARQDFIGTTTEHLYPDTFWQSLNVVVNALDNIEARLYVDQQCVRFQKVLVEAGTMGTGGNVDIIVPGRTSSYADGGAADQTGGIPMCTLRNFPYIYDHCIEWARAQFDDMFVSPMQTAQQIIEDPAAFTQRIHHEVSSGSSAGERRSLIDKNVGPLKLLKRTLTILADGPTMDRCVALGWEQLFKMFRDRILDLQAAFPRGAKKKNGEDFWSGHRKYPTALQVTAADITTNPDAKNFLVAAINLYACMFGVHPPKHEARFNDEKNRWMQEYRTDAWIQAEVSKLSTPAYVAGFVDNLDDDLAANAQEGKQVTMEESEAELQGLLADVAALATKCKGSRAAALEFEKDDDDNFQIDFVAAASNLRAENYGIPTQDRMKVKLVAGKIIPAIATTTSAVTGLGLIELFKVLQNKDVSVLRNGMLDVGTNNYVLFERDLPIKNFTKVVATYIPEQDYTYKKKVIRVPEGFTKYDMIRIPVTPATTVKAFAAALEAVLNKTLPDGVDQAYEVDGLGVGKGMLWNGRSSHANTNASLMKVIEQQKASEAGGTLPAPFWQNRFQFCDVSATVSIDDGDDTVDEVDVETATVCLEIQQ

[3] = target: AMP-activated protein kinase, AMPK (Homo sapiens) (UniProt P54646+O43741+P54619+Q9UGJ0+Q9Y478+Q13131+Q9UGI9); assay: AMP-dependent Kinase enzyme assay. An in vitro enzyme assay that detects ADP turnover that is directly proportional to AMPK activity. This uses naive AMPK that is activated during the assay with MK-8722; assay type: functional; settings: 30 µM
[4] = target: Sialic acid-binding Ig-like lectin 9 (Homo sapiens) (UniProt Q9Y336); assay: Hs-Siglec9 ALPHAscreen SOP 20170721; settings: 10 µM
Trypanosoma cruzi = assay: Trypanosoma cruzi phosphomannomutase and mannose-1-phosphate guanylyltransferase assay; assay type: functional; settings: 10 µM
[5] = target: T2, Arginase-2, mitochondrial (Homo sapiens) (UniProt P78540); assay: in vitro enzyme assay to detect the production of urea directly proportional to the activity of Arginase II; assay type: functional; settings: 33.3 µM; note: in the data most compounds retested in dose-response had high values
T2 sequence (whole entry): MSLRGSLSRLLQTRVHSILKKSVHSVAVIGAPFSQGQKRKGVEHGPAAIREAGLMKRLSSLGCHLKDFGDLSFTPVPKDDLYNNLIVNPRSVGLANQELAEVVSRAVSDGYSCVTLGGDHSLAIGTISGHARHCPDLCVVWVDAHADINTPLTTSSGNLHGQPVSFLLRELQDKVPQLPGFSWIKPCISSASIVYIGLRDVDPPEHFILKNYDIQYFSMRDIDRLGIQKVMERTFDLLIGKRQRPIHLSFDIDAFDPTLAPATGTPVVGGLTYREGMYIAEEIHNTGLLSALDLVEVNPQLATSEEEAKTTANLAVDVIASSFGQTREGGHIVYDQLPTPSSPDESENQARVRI

[6] = target: T3, Proteasome subunit beta (Trypanosoma cruzi) (UniProt O96673); assay: Trypanosoma cruzi proteasome chymotrypsin-like activity (TcProtChymo) assay.; note: in the data most compounds retested in dose-response had high values; assay type: functional; settings: 9.37 µM
T3 sequence (whole entry): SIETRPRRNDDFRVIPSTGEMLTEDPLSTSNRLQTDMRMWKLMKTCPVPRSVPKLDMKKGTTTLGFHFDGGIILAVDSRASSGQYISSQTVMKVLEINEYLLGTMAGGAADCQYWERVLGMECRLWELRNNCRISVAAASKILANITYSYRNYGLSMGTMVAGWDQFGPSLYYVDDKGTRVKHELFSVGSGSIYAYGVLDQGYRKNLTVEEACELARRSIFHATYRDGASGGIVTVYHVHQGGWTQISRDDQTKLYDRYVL

Homo sapiens = species: Homo sapiens; assay: To identify inhibition of the IFN signalling (Jak-Stat) pathway via expression of an eGFP reporter gene under the control of an IFN-stimulated response element (ISRE) containing MxA promoter.; assay type: functional; settings: 30 µM
[7] = target: T4, Tyrosyl-tRNA synthetase, putative (Trypanosoma cruzi (strain CL Brener)) (UniProt Q4DSP6); assay: Trypanosoma cruzi tyrosyl tRNA synthetase (TcYRS) _High Tyrosine SOP; assay type: functional; settings: 30 µM; note: in the data most compounds retested in dose-response had high values
T4 sequence (whole entry): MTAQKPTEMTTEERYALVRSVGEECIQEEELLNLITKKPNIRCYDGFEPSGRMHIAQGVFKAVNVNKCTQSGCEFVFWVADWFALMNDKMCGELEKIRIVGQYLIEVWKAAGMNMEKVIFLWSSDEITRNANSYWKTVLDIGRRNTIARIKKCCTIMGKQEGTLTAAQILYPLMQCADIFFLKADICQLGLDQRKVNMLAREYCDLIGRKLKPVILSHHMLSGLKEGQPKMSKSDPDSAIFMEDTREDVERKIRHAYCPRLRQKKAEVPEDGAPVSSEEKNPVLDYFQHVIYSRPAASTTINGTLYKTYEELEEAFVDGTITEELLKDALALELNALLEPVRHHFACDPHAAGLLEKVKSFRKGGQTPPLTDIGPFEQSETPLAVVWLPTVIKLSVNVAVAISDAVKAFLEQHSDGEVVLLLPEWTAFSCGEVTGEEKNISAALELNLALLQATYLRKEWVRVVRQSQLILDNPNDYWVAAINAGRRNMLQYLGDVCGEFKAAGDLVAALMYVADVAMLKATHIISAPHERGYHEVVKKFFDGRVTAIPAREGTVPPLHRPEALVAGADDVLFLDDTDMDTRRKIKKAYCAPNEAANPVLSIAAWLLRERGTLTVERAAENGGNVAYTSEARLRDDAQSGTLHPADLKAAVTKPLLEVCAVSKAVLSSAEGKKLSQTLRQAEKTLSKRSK

[8] = target: T4, Tyrosyl-tRNA synthetase, putative (Trypanosoma cruzi (strain CL Brener)); assay: Trypanosoma cruzi tyrosyl tRNA synthetase (TcYRS) SOP; assay type: functional; settings: 30 µM
[9] = target: Chromo domain-containing protein 1 (Saccharomyces cerevisiae (strain ATCC 204508 / S288c) (Baker's yeast)) (UniProt P32657); assay: ScCHD-1 Enzyme Inhibition Assay; assay type: functional; settings: 30 µM; note: in the data most compounds retested in dose-response had high values
Chromo domain-containing protein 1 (Saccharomyces cerevisiae (strain ATCC 204508 / S288c) (Baker's yeast)), sequence (P32657 whole entry, the tested form may be a part): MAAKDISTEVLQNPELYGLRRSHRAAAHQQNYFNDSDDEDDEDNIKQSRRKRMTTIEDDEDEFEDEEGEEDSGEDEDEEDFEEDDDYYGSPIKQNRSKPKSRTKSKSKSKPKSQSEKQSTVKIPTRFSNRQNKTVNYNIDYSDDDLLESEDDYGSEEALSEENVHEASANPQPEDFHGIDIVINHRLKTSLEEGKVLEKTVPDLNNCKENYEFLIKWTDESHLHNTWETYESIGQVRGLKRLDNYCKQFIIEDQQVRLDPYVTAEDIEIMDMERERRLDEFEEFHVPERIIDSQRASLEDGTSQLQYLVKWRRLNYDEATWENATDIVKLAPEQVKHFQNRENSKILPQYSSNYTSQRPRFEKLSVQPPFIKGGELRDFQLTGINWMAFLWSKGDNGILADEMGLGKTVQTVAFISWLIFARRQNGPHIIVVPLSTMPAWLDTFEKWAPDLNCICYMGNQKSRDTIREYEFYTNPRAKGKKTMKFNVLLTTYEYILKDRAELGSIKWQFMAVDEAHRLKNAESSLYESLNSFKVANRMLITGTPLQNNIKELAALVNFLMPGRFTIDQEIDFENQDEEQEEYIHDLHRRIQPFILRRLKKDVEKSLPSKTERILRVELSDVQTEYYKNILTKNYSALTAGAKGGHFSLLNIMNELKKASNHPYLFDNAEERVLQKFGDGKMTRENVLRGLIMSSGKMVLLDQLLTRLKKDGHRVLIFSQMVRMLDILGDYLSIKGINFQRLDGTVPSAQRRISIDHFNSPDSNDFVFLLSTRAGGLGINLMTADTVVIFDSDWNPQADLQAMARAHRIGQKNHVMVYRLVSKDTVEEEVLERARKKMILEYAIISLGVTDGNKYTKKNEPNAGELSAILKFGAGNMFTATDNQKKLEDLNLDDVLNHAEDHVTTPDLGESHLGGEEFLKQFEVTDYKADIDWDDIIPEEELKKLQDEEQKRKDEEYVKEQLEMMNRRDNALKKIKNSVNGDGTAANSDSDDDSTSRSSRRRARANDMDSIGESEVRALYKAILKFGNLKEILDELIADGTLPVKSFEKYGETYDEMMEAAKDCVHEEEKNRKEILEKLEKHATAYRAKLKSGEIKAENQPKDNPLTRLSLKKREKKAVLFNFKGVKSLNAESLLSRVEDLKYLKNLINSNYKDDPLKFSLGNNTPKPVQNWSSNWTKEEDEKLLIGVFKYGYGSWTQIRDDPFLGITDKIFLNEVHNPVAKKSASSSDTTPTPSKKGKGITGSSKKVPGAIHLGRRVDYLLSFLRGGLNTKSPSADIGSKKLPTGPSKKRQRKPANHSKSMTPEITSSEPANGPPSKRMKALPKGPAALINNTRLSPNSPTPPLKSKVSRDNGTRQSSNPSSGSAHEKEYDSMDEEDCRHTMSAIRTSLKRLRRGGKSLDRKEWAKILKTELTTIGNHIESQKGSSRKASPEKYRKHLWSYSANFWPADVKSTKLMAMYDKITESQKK

Protein translocase subunit SecA (Escherichia coli (strain K12)), sequence (P10408 whole entry): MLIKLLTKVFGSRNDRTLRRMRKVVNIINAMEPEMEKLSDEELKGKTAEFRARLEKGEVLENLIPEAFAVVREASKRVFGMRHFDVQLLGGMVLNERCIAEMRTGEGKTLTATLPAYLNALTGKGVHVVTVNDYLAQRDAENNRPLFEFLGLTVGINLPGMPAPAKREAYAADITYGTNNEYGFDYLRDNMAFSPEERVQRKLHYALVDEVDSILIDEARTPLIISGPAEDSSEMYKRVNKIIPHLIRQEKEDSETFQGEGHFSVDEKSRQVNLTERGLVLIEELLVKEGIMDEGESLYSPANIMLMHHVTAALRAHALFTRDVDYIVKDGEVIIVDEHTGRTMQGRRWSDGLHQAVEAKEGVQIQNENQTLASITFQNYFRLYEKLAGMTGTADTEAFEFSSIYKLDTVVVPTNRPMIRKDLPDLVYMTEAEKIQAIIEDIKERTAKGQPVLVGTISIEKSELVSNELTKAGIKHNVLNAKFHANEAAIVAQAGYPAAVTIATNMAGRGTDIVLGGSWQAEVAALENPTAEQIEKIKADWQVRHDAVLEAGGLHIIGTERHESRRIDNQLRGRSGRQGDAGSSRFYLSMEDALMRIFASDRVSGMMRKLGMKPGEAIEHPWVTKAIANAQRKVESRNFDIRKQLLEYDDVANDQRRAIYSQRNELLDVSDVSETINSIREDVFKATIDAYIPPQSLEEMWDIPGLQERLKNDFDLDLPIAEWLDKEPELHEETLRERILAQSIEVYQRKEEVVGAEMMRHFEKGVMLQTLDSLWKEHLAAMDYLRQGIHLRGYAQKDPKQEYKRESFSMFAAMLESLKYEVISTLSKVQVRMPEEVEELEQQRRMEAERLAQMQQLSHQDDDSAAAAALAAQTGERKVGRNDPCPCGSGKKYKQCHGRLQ
Sialic acid-binding Ig-like lectin 9 (Homo sapiens), sequence (Q9Y336 whole entry): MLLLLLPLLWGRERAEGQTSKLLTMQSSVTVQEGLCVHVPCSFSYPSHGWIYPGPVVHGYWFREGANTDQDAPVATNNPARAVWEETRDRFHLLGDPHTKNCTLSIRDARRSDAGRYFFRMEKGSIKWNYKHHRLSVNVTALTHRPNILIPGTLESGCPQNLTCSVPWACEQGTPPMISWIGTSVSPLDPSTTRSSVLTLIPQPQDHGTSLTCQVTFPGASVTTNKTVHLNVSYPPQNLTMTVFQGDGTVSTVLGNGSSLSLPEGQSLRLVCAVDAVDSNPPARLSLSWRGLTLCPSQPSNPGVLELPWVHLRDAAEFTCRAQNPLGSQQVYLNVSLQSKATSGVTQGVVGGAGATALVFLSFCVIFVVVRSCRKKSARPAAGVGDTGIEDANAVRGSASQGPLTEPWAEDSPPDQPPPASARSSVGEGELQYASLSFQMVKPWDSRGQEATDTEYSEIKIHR

Compound | Percent Effect [1] [%] | Percent Effect [2] [%] | Percent Effect [3] [%] | Percent Effect [4] [%] | Percent Effect (Trypanosoma cruzi) [%] | Percent Effect [5] [%] | Percent Effect [6] [%] | Percent Effect (Homo sapiens) [%] | Percent Effect [7] [%] | Percent Effect [8] [%] | Percent Effect [9] [%]
CCc1ccc(C(=O)Nc2ccc(CC3CC(=O)NC3=O)cc2)cc1 (stereo not given) | -1.66 | 8.22 | 15.3 | 3.15 | 1.76 | 5.46 | 11.9 | 11.7 | 2.15 | 12.5 | -6.28
NC(=O)CN1CCCN(C(=O)c2ccn(-c3ccccc3)n2)CC1 | 0.801 | 9.72 | -1.01 | 12.3 | 1.26 | 9.71 | 11.9 | 13.7 | 5.26 | 7.69 | -4.05
CC(=O)c1cccc(NC(=O)Cn2cc(I)cn2)c1 | -6.3 | -2.63 | 12 | 2.47 | -2.43 | 11.8 | 9.3 | -2.61 | -2.13 | 2.6 | 63
Cc1cccc(CNCc2c(C(C)C)nn(C)c2N2CCOCC2)n1 | -1.17 | 5.48 | -18.3 | -6.47 | -1.57 | -8.64 | 5.68 | -8.24 | 2.15 | 5 | -2.13
O=C(CCc1nccs1)N1CCN(c2cccnn2)CC1 | -4.08 | 10.4 | 4.08 | 3.62 | 2.84 | -0.21 | -0.404 | 13.5 | 5.71 | 9.41 | -12.4
CCc1ccc(S(=O)(=O)Nc2cc(OC)c(OC)cc2C(=O)O)s1 | -4.39 | 13.2 | 5.52 | -13.6 | -8.12 | 2.16 | 8.54 | 8.65 | -7.39 | -1.24 | -5.49
O=C(Nc1ccccc1)C1CN(CC2CC2)CC12CCOCC2 (stereo not given) | -1.55 | 5.33 | 7.28 | -3.04 | -0.579 | -8.42 | 10.4 | -0.536 | -3.12 | -10 | -4.82
CCN(CC)C(=O)c1nnn(-c2ccc(C)cc2)c1C1CC1 | -2.41 | 13.5 | -1.1 | 9.18 | 6.04 | 1.29 | -1.62 | 6.05 | 0 | 18.3 | -3.92
CN(C)C(C(=O)N1CCC(N2CCSCC2)CC1)c1ccccc1F (stereo not given) | -0.819 | 12.5 | -3.64 | 4.95 | 1.46 | 22.5 | 20.7 | -4.19 | 10.5 | 20.5 | -1.59
Cc1ccc2cc(CNCCCO)c(=O)[nH]c2c1 | 2.35 | 9.46 | 7.11 | -4.27 | -5.34 | 4.41 | 5.15 | 8.44 | 1.07 | 9.09 | -13.8
O=C(Cn1c(=O)n(Cc2ccco2)c2ncccc21)Nc1ccccn1 | -8.13 | 1.35 | 4.77 | 2.6 | -6.13 | -4.41 | 9.2 | 3.38 | 5.38 | 1.3 | -0.416
CCCNC(=O)CCNC(=O)Cc1nc(-c2ccco2)oc1C | -3.29 | 2.67 | -1.47 | 12.8 | -5.16 | 4.69 | 13.2 | 8.33 | 3.83 | 8.64 | -3.56
Cc1cc(C)c(CNC(=O)NCC2CCCN2C)c(=O)[nH]1 (stereo not given) | -7.62 | 2.63 | -1.76 | 2.1 | -4.89 | -2.68 | 4.84 | 25.4 | -4.41 | -2.44 | -2.8
CN(C)C(=O)NCc1cc2n(n1)CCN(C[C@H]1[C@@H]3CNC[C@@H]31)C2 | -4.24 | 13.5 | -5.71 | 30.6 | 9.65 | 15.7 | 9.65 | 10.3 | 3.7 | 19.5 | -12.2
COc1ccc(-c2nnc(SC(C)C(=O)NC3CC3)[nH]2)c(OC)c1 (stereo not given) | -8.04 | 15.8 | 1.94 | -2.88 | 2.63 | -2.37 | 13.3 | 71.7 | 6.38 | 18.2 | -7.11
Cc1cccc(-c2nc(CN(Cc3cccs3)CC3CCCO3)no2)c1 (stereo not given) | -1.96 | -51.9 | 2.38 | -0.778 | 0.103 | 4.95 | 7.72 | 25.8 | -7.29 | -17.7 | -15.2
CCOCC(O)CN1CCN(C(=O)c2cc(F)ccc2C)CC1 (stereo not given) | -1.68 | 0 | -2.69 | -1.76 | 0.187 | 0 | -3.72 | -13.3 | 0.971 | 2.44 | 2.5
Cn1ncc2c(=O)[nH]c(CN3CCC(Cc4ccccc4)CC3)nc21 | -4.67 | 10.5 | -7.07 | 0.445 | 8.87 | 3.6 | 7.7 | -0.345 | 9.36 | 25.9 | -10.4
COc1ncccc1NC(=O)C1CC(=O)N(Cc2ccccn2)C1 (stereo not given) | -1.71 | 10.5 | 4.85 | -1.28 | -4.97 | -2.37 | 22.3 | -2.21 | 4.25 | 13 | -2.98
CC(CNCc1ccncc1)Oc1ccccn1 (stereo not given) | -0.77 | 9.33 | -1.66 | 5.01 | 0 | -15.3 | 13.9 | 2.27 | 4.23 | 7.69 | -10.8
